From the supplement of paper PMC4723716
± gives the uncertainty stated by the source. Over roughly 9,900 compounds, “viability index relative to DMSO control” has its median near 1; the lowest 2% begin near 0.85. Only a selection was taken, and the lowest values are over-represented in it overall.

Tested on: Plasmodium falciparum NF54 stage V gametocytes
Experiment: viability index relative to DMSO control (fraction); higher = less gametocyte killing
Conditions: 2.5 µM, incubation time: 72 h
Outline: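 P. falciparum NF54 stage V gametocytes in serum-free screening medium (0.75% gametocytemia, 1.25% hematocrit, 10 µl) were incubated with compound at 2.5 µM in 1,536-well plates for 72 hr at 37°C under low oxygen. Then 3 µl of 2.5 µM MitoTracker Red CMXRos plus 0.13% saponin was added for one to two hours. One field per well was imaged, 20–70 µm2 red particles were counted, and the viability index was the count divided by the plate mean of DMSO wells.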

[1] = library set: Broad Institute DOS
[2] = library set: Broad Institute Blood Stage

O=S(=O)(c1ccc(F)cc1)N1C[C@@H]2N[C@H](C1)[C@H]2c1ccc(/C=C/c2ccccc2)cc1
viability index [1]: 1.04 ± 0.055

O=S(=O)(c1ccc(F)cc1)N1C[C@@H]2N[C@H](C1)[C@@H]2c1ccc(/C=C/c2ccccc2)cc1
viability index [1]: 0.78 ± 0.029

COc1cccc(S(=O)(=O)N[C@@H]2CC[C@H](CC(=O)NC3Cc4ccccc4C3)O[C@H]2CO)c1
viability index [1]: 0.907 ± 0.18

Cc1ccc(S(=O)(=O)Nc2ccc3c(c2)C(=O)N([C@H](C)CO)C[C@H](C)[C@H](CN(C)S(=O)(=O)c2cccs2)OCCCC[C@H](C)O3)cc1
viability index [1]: 1.07 ± 0.14

CNC[C@H]1Oc2ccc(NS(=O)(=O)c3ccc(OC)cc3)cc2C(=O)N([C@H](C)CO)C[C@H]1C
viability index [1]: 1.01 ± 0.079

Cc1noc(C)c1NC(=O)N[C@H]1C=C[C@H](CC(=O)Nc2ccc(-c3ccccc3)cc2)O[C@H]1CO
viability index [1]: 1.0744 ± 0.00039

CO[C@H]1CN(C)C(=O)c2cc(NC(=O)c3ccc(F)cc3)ccc2OC[C@@H](C)N(C(=O)CC2CC2)C[C@H]1C
viability index [1]: 1.099 ± 0.004

CCCNC(=O)N1C[C@@H](O)COC[C@H]2O[C@@H](CC(=O)OC)CC[C@@H]21
viability index [1]: 1.14 ± 0.053

N#C[C@@H]1[C@H](c2ccccc2-c2cccc(F)c2)[C@H](CO)N1C(=O)CN1CCOCC1
viability index [1]: 1.15 ± 0.068

C/C=C/c1ccc([C@H]2[C@@H](CO)N(CC3CCCCC3)[C@@H]2CNC(C)C)cc1
viability index [2]: 0.565 ± 0.068

C/C=C/c1ccc([C@H]2[C@@H](CNC(=O)CC3CC3)N(C(=O)CC)[C@H]2CO)cc1
viability index [1]: 1.05 ± 0.054

C/C=C/c1ccc([C@H]2[C@@H](CO)N(C(=O)C3CC3)[C@H]2CNC(=O)NC(C)C)cc1
viability index [1]: 0.989 ± 0.018

C/C=C/c1ccc([C@H]2[C@@H](CO)N(CC3CCCC3)[C@H]2CNS(C)(=O)=O)cc1
viability index [1]: 1.03 ± 0.099

C/C=C/c1ccc([C@H]2[C@H](CO)N(S(C)(=O)=O)[C@H]2CNCC2CCC2)cc1
viability index [1]: 0.688 ± 0.08

C/C=C/c1ccc([C@H]2[C@@H](CO)N(S(C)(=O)=O)[C@@H]2CN(C(C)=O)C(C)C)cc1
viability index [1]: 0.957 ± 0.06

CCC(=O)Nc1ccc2c(c1)C(=O)N(C)C[C@@H](OC)[C@@H](C)CN(Cc1nccs1)[C@H](C)CO2
viability index [1]: 1.16 ± 0.082

COC(=O)C[C@@H]1CC[C@@H]2[C@@H](COc3ccc(NC(=O)c4ccc(C(F)(F)F)cc4)cc3C(=O)N2C)O1
viability index [1]: 1.13 ± 0.065

C[C@@H]1COCn2nncc2CC[C@H](Cc2cccc(Cl)c2)C(=O)N1
viability index [1]: 1.09 ± 0.051

COCC(=O)Nc1ccc2c(c1)C(=O)N(C)[C@H]1CC[C@@H](CC(=O)NC3Cc4ccccc4C3)O[C@@H]1CO2
viability index [1]: 1.16 ± 0.13

C[C@H]1CN([C@@H](C)CO)C(=O)c2cc(/C=C/c3ccccc3)cnc2O[C@@H]1CN(C)S(=O)(=O)c1ccccc1F
viability index [1]: 1.03 ± 0.082

C[C@H](CO)N1C[C@H](C)[C@@H](CN(C)S(=O)(=O)c2ccccc2F)Oc2ncc(/C=C/c3ccccc3)cc2C1=O
viability index [1]: 1.05 ± 0.049

C[C@H](CO)N1C[C@H](C)[C@@H](CN(C)C(=O)C2CCCCC2)Oc2ncc(/C=C/c3ccccc3)cc2C1=O
viability index [2]: 0.735 ± 0.028

C[C@H]1CN([C@@H](C)CO)C(=O)c2cc(/C=C/c3ccccc3)cnc2O[C@@H]1CN(C)C(=O)C1CCCCC1
viability index [2]: 0.643 ± 0.072

C[C@@H]1CN([C@@H](C)CO)C(=O)c2cc(/C=C/c3ccccc3)cnc2O[C@@H]1CN(C)S(=O)(=O)c1ccccc1F
viability index [1]: 1.02 ± 0.059

C[C@H]1CN([C@@H](C)CO)C(=O)c2cc(/C=C/c3ccccc3)cnc2O[C@H]1CN(C)S(=O)(=O)c1ccccc1F
viability index [1]: 1.03 ± 0.12

COc1ccc2c3c([nH]c2c1)[C@@H](CO)N(Cc1cc(OC)cc(OC)c1)C[C@]31CN(C1)C(=O)Nc1c(C)noc1C
viability index [1]: 0.974 ± 0.12

C[C@H](CO)N1C[C@H](C)[C@@H](CN(C)Cc2ccc3cccnc3c2)OCc2cnnn2CCCC1=O
viability index [1]: 1.07 ± 0.014

Cc1noc(C)c1NC(=O)Nc1ccc2c(c1)C(=O)N([C@@H](C)CO)C[C@H](C)[C@H](CN(C)S(=O)(=O)c1cccs1)OCCCC[C@@H](C)O2
viability index [1]: 1.09 ± 0.045

COc1ccc(C(=O)Nc2ccc3c(c2)C(=O)N(C)[C@@H]2CC[C@@H](CC(=O)NCC4CC4)O[C@H]2CO3)cc1
viability index [1]: 0.932 ± 0.15

COc1ccc(C(=O)Nc2ccc3c(c2)C(=O)N(C)[C@H]2CC[C@H](CC(=O)NCC4CC4)O[C@H]2CO3)cc1
viability index [1]: 0.823 ± 0.15

CC(C)NC(=O)Nc1ccc2c(c1)C(=O)N(C)[C@@H]1CC[C@H](CC(=O)NCc3ccc(F)cc3)O[C@@H]1CO2
viability index [1]: 1.11 ± 0.047

CN1C(=O)c2cc(NC(=O)Nc3ccc(Cl)cc3)ccc2OC[C@@H]2O[C@H](CC(=O)NCCN3CCCCC3)CC[C@H]21
viability index [1]: 0.955 ± 0.11

COc1ccc(C(=O)Nc2ccc3c(c2)C(=O)N(C)[C@@H]2CC[C@@H](CC(=O)NCC4CC4)O[C@@H]2CO3)cc1
viability index [1]: 1.03 ± 0.11

CC(C)NC(=O)Nc1ccc2c(c1)C(=O)N(C)[C@H]1CC[C@@H](CC(=O)NCc3ccc(F)cc3)O[C@H]1CO2
viability index [1]: 0.814 ± 0.17

CN1C(=O)c2cc(NC(=O)Nc3ccc(Cl)cc3)ccc2OC[C@@H]2O[C@@H](CC(=O)NCCN3CCCCC3)CC[C@H]21
viability index [1]: 0.838 ± 0.04

CN1C(=O)c2cc(NC(=O)Nc3ccc(Cl)cc3)ccc2OC[C@H]2O[C@@H](CC(=O)NCCN3CCCCC3)CC[C@H]21
viability index [1]: 1.01 ± 0.025

CC(C)NC(=O)Nc1ccc2c(c1)C(=O)N(C)[C@H]1CC[C@H](CC(=O)NCc3ccc(F)cc3)O[C@H]1CO2
viability index [1]: 0.919 ± 0.034
